CHT inh: inhibitors of human choline transporter CHT; Q9GZV3; hit rate 0.86% among 310,000; AID 488975; B-score at 10 µM; CHT-expressing cells, membrane potential dye, choline response; active compounds read low;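 active = B-score over 3 SD under the library average, and starting fluorescence ratio not unusually high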;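 note: choline stimulus applied at its EC90 after an EC20 pre-addition; B-score computed on integrated fluorescence ratio after choline addition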
EP2 modulator: EP2 receptor (human) modulation. induction, % at 25 µM. AID 940. hit rate 0.83% among 260,000. EP2-expressing cells, cAMP HTRF FRET, PGE2 co-stimulation;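 active = compounds whose cAMP rise, as percent of the full-agonist control response, exceeds 60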;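 note: rat C6 glioma line stably carrying human EP2 under a CMV promoter; the protocol text gives 20 µM as final concentration; 100% = response of wells given 1 µM PGE2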
Target sequence (P43116 whole entry, looked up): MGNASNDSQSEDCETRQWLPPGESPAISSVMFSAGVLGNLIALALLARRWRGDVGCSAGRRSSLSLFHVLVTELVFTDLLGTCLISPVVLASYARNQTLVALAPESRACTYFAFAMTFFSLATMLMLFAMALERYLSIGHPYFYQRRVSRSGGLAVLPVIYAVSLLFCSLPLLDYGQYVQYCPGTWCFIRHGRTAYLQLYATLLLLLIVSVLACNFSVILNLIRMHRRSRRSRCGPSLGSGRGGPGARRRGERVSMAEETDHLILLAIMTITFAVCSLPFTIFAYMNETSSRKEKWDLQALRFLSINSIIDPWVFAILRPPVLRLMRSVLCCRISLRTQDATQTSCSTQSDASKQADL
PGE2 EP2 inh: EP2 receptor (human) inhibition | P43116 | inhibition, % at 25 µM | AID 1422 | C6 glioma cells expressing human EP2, cAMP TR-FRET; cells stimulated with saturating PGE2 | hit rate 0.52% among 260,000;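 active = percent inhibition above 40 after rounding to a whole number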;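 note: rat C6 glioma host cells with rolipram phosphodiesterase inhibitor present; the protocol text gives 20 µM as final concentration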
CHT PAM: allosterically activates the human high affinity choline transporter. hit rate 0.49% among 310,000. AID 488977. B-score at 10 µM. Q9GZV3. CHT-expressing cells, membrane potential dye, choline EC20; active compounds read high; LV-AA mutant CHT in HEK293 cells;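 active = initial fluorescence not abnormally high and integrated response B-score, plate-corrected, over 3 SD above library mean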
CHT activ conf: confirmation of human choline transporter (CHT) activators; activation, % at 10 µM; hit rate 91% among 2,500; shares compounds with CHT PAM; CHT-expressing cells, membrane potential dye fluorescence (FDSS); % of choline EC20–EC90 response window; HEK293 expressing CHT LV-AA mutant; choline added at its EC20;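 active = primary screen active, with duplicate mean activation above negative control mean plus 3 SD, cut at about 11% in these data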
HEK293 MP dye: activity in parental HEK293 cells lacking CHT. shares compounds with CHT PAM. membrane potential dye fluorescence (FDSS); measured after EC20 choline addition. ratio readout change at 10 µM, hits read low. hit rate 62% among 2,500. AID 623908;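 active = duplicate-averaged ratio beyond 3 SD from buffer wells, up or down, though filed actives are nearly all decreases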
* marks the source's active call; other numbers are inactive results; i = inactive; . = no result given; ! = not active in a repeat. Most compounds without a hit are left out; they make up all but 2.1% or so of the library.

SMILES	CHT inh	EP2 modulator	PGE2 EP2 inh	CHT PAM	CHT activ conf	HEK293 MP dye
CCc1ccc(C(O)(CNCc2ccccc2)c2ccccc2)cc1 (stereo unspecified)	i	.	.	i	24*	i
C/C(=N\N=C(N)N)c1cccc([N+](=O)[O-])c1	i	-4	6	6.4*	27*	-57*
CCOc1ccccc1NC(=O)CSc1nnc(-c2ccco2)o1	i	-1	5	16*	7	i
CCC(C)(C)n1nnnc1C(c1cccnc1)N1CCN(c2cccc(C(F)(F)F)c2)CC1 (stereo unspecified)	i	12	14	i	12*	i
COc1ccccc1N1CCN(C(c2ccccc2)c2nnnn2CCc2ccccc2)CC1 (stereo unspecified)	i	25	13	i	17*	i
COc1ccc2sc(N(CCN(C)C)C(=O)/C=C/c3cccs3)nc2c1	i	32	9	i	.	.
c1cnc2c(c1)ccc1cccnc12	i	19	9	6.6*	62*	-105*
Oc1ccc(-c2cn3ccccc3n2)cc1O	i	.	.	i	37*	-42*
Cc1cc(N2CC(C)OC(C)C2)nc2ccccc12 (stereo unspecified)	i	12	5	6.6*	28*	-55*
Cc1cc(N2CCN(C)CC2)ccc1NC(=O)c1ccc(-c2ccc(Cl)cc2)o1	i	.	.	i	4	i
CN1CCN(CC(=O)Nc2sc3c(c2C(=O)Nc2ccccc2)CCCC3)CC1	i	.	.	i	45*	-31*
COc1ccc(C(CCN2CCCC(C)C2)c2c(OC)cc(OC)c3c(C)cc(=O)oc23)cc1 (stereo unspecified)	i	-2	16	i	.	.
CC(C)=CCc1c2c(c3occ(-c4ccc(O)cc4)c(=O)c3c1O)C=CC(C)(C)O2	i	37	12	i	.	.
COc1ccc(OC)c(Nc2c3ccccc3nc3ccccc23)c1	i	.	.	i	.	.
Cc1cc(C)nc(/N=C(\N)Nc2ccc(S(=O)(=O)Nc3nccc(C)n3)cc2)n1	i	49	10	7.2*	58*	-56*
COc1cc(CN2CCN(C(=O)c3ccc(F)cc3)CC2)cc(OC)c1O	.	-4	16	.	.	.
CC(=O)N1CCCc2cc(C(O)CN3CCN(C4CCCCC4)C(=O)C3)ccc21 (stereo unspecified)	.	-19	6	.	.	.
CCOc1cc(-c2sc(Nc3ccc(CC)cc3)n[n+]2-c2ccccc2)ccc1OC	i	.	.	i	42*	i
CC1CN(c2nc3c(c(=O)[nH]2)CCN(Cc2cccc(Cl)c2)C3)CC(C)O1 (stereo unspecified)	.	7	.	.	.	.
Cc1cc(C)c(NC(=O)CN2C(=O)C(C)(C)Oc3ccc(C(=O)NC(C)C)cc32)c(C)c1	.	-5	9	.	.	.
COc1cc(NC(=O)CSc2nnc(-c3cccs3)n2C)cc(OC)c1	.	-1	8	.	.	.
COc1ccc(C=O)cc1COc1ccc(F)cc1F	i	21	12	i	.	.
CC(C)n1c(O)c(N=NC(=O)CNC(=O)CCc2ccccc2)c2ccccc21	i	1	7	i	.	.
CC12CCC(C(=O)N(CSC(=S)N/N=C\c3ccccc3)C1=O)C2(C)C (stereo unspecified)	i	31	.	i	.	.
CN1CCc2c(C#N)c(N3CCCCC3)nc(N3CCOCC3)c2C1	i	.	8	7*	43*	-53*
SMILES	CHT inh	EP2 modulator	PGE2 EP2 inh	CHT PAM	CHT activ conf	HEK293 MP dye
COc1cccc(N2CCN(C(=O)c3ccc(CS(=O)c4ccc(C)cc4)o3)CC2)c1 (stereo unspecified)	i	.	.	8.1*	21*	i
C=CC[n+]1c(-c2ccc(Cl)cc2Cl)csc1Nc1c(C)n(C)n(-c2ccccc2)c1=O	i	25	7	8.4*	5	i
O=C(NCCCCl)C1c2ccccc2Oc2ccccc21	.	7	20	.	.	.
Cn1cnnc1Sc1nc2c(c(=O)n(C)c(=O)n2C)n1Cc1ccc(Cl)cc1	.	3	9	.	.	.
COc1ccc(N2CC(C(=O)Nc3ccc4ccccc4c3)CC2=O)cc1 (stereo unspecified)	.	-44	11	.	.	.
Cc1cc(NC(=O)CSc2nnc(-c3cccs3)n2-c2ccccc2)no1	.	9	9	.	.	.
COc1ccc(-n2c(SCC(=O)N3CCCCCC3)nnc2-c2ccncc2)cc1	.	13	8	.	.	.
O=C(c1cccc2nccnc12)N1CCC(c2nc3sc4c(c3c(=O)[nH]2)CCCC4)CC1	.	-49	.	.	.	.
COc1cccc(C(c2nnnn2C2CCCC2)N2CCN(C)CC2)c1OC (stereo unspecified)	.	-5	9	.	.	.
Nc1nc2c(c(=O)[nH]1)CCC2	.	-6	6	.	.	.
Cc1ccc2c(c1)cc(C)c1nn(CC(=O)Nc3c(C)nn(C)c3C)c(=O)n12	.	6	5	.	.	.
N#Cc1cc(Sc2ccccn2)c([N+](=O)[O-])cc1C#N	i	19	3	i	46*	-41*
CC1CCCCN1C(=O)Nc1cccc2ccccc12 (stereo unspecified)	.	-4	7	.	.	.
CC(=O)c1ccc(-n2cc(-c3ccc(C(C)(C)C)cc3)[n+]3c2SCCC3)cc1	i	6	4	7*	25*	-45*
CC[C@H](Cn1nc(-c2ccc(OC)cc2)ccc1=O)NC(=O)c1cccs1	.	-17	.	.	.	.
CCC(CN1CCOCC1)NC(=O)Cc1c(C)[nH]c2ccc(Cl)cc12 (stereo unspecified)	.	-42	8	.	.	.
COc1ccc(NC(=O)CSc2nc3ccccc3c(=O)n2CCCN2CCCCC2)c(OC)c1	i	3	.	12*	73*	-39*
Cc1occc1-c1nnc(SCC(=O)c2ccc(F)cc2)n1Cc1ccco1	i	5	9	i	.	.
CN(C)c1ccnc(Nc2ccccc2)c1C#N	i	28	2	6.3*	52*	-35*
O=C(CNC1=NCCC1)c1ccc(Cl)cc1	i	14	6	i	30*	-25*
COc1ccc(N(C)C(=O)Cn2c(=O)oc3ccccc32)c(OC)c1	i	.	.	i	.	.
CCCN(CCC)C(=O)c1oc2ccccc2c1NC(=O)Cc1cccc(OC)c1	i	.	.	16*	29*	i
COc1ccc(-c2cn(-c3ccc(Cl)cc3)c3[n+]2CCCCC3)cc1	i	2	8	7*	51*	-21*
COc1cc(NS(C)(=O)=O)ccc1Nc1c2ccccc2nc2ccccc12	i	-13	19	8.3*	13*	-54*
